Assay results: PubChem BioAssay (NCATS)
Values without a mark were called inactive. Results filed as inconclusive are left out. Where a call stands in place of a potency, no number is given. The source made the active and inactive calls. Unless noted, the call rests on the fitted dose curve; in most records, active means well fitted curve in the direction sought with a large enough effect; inconclusive means small, poorly fitted or top-dose-only effect, or another doubt; inactive means no such curve, though single readings can be large; an effect the other way counts as inactive or inconclusive.

Columns and labels:
[1] = target: Glucocorticoid receptor (Homo sapiens) (UniProt P04150); assay: GR-GFP Redistribution (AID 450;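 active means compounds whose dose series gives a full or clear partial fitted curve of increased nuclear translocation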; further: potency means the concentration at half of the fitted maximal effect); details: U2OS GR-GFP nuclear translocation, laser cytometry, 2 h
Glucocorticoid receptor (Homo sapiens), sequence (P04150 whole entry, looked up, the tested form may be a part): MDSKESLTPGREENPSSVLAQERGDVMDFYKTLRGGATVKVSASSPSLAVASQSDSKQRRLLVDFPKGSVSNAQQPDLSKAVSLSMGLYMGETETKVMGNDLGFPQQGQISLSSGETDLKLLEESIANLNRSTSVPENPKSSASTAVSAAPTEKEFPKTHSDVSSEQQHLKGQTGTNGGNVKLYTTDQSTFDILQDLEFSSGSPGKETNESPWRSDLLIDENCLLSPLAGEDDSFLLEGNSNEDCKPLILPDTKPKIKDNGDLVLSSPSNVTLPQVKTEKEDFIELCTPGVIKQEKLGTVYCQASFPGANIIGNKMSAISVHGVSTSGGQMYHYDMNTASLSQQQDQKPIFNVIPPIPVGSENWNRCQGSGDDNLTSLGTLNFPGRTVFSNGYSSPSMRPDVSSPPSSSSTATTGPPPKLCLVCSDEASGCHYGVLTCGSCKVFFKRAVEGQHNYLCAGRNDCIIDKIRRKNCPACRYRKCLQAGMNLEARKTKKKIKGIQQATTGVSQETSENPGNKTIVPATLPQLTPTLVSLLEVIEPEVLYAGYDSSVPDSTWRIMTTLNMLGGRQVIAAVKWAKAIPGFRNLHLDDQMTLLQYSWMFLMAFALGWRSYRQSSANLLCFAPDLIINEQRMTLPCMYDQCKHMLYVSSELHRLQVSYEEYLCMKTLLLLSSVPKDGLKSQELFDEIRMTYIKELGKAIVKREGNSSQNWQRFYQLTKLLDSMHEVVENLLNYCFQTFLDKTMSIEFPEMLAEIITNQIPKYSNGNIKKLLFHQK

[2] = target: Glucocorticoid receptor (Homo sapiens) (UniProt P04150); assay: GR-EFC Redistribution (AID 451; calls by dose curve; further: potency means the concentration at half of the fitted maximal effect); details: CHO-K1 GR-EFC translocation, beta-gal luminescence, 2 h
Method in brief: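 Translocation of GR-ED fusion to nuclear EA restores b-gal, read by luminescence after 1 h room-temperature detection. Engineered CHO-K1 biosensor cells, 1,000/well, exposed 2 h at 37 C to titrations up to 46 uM final.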

[3] = target: DNA dC->dU-editing enzyme APOBEC-3G (Homo sapiens) (UniProt Q9HC16); assay: qHTS for inhibitors of Vif-A3G interactions: Validation (AID 588379); details: Vif-A3G protein interaction assay; series mostly up to 46.1 µM
DNA dC->dU-editing enzyme APOBEC-3G (Homo sapiens), sequence (Q9HC16 whole entry, looked up): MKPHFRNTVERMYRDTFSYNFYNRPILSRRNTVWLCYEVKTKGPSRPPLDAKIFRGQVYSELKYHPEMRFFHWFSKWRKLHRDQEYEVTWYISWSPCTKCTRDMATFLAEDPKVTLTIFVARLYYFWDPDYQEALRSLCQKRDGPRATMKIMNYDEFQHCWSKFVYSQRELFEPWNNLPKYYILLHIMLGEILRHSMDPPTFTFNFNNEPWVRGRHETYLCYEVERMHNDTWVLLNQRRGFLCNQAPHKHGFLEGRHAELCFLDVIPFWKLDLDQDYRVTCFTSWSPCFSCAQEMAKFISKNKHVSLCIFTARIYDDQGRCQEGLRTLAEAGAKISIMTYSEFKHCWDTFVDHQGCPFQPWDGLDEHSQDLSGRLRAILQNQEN
Method in brief: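 HeLa cells stably expressing Vif and A3G-eYFP, 700 cells/well, incubated overnight at 37 deg C, then exposed to compound overnight at 37 deg C. Inhibition of Vif-mediated degradation read as increased yellow fluorescence (Ex 488/Em 500-530) by laser-scanning cytometry.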

[4] = tested on: Zika virus NS2B-NS3 protease; assay: Primary screen GU AMC qHTS for Zika virus inhibitors (AID 1347154); details: Zika NS2B-NS3 unlinked protease, AMC fluorogenic substrate; series mostly up to 54.1 µM; further: nearly all actives have a fitted effect of over 70% in size
Method in brief: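 Fluorogenic AMC-substrate cleavage by noncovalent NS2B-NS3 protease complex (25 nM, pH 8.0 Tris buffer with Tween 20) followed for 15 minutes at room temperature (~20% conversion). Percent inhibition from ex340/em450 signal change, fitted by 4-parameter Hill equation.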

[5] = Primary qHTS for small molecule stabilizers of the endoplasmic reticulum resident proteome: Secreted ER Calcium Modulated Protein (SERCaMP) assay (AID 1508630); details: SH-SY5Y GLuc-SERCaMP (Gaussia luciferase released on ER calcium loss) secretion, thapsigargin, luminescence; series mostly up to 38.4 µM
Method in brief: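 GLuc-SERCaMP-expressing SH-SY5Y cells, pretreated 16 h with compound, are challenged with thapsigargin to empty ER calcium stores; after 4 h, coelenterazine is added directly to the medium and luminescence is imaged.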

[6] = target: Mitogen-activated protein kinase 10 (Mus musculus) (UniProt Q61831); assay: JNK3 AlphaScreen Assay (AID 530; active means well fitted curve in either direction with a large enough effect, not every such curve was filed as active;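 further: kinase came from lysate of stimulated human HepG2 cells; signal reports phosphorylation of biotinylated GST-cJun 1-79 at Ser73 with 10 µM ATP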); details: JNK3 lysate, c-Jun phosphorylation; series mostly up to 57.1 µM
Method in brief: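 Compound titrations were preincubated 15 minutes at room temperature with substrate, antibody and pre-activated JNK3-containing HepG2 lysate. Reactions were started with 10 uM ATP and stopped with EDTA-containing bead buffer for AlphaScreen detection.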

[7] = target: 3',5'-cyclic-AMP phosphodiesterase 4B (Homo sapiens) (UniProt Q07343); assay: qHTS Assay for Inhibitors of PDE-IV (AID 607; active means well fitted activation curve with a large enough effect in the main read-out, with a control signal flat, not every such curve was filed as active); details: HEK293 ACTOne CNG channel cells, membrane potential fluorescence; series mostly up to 22.9 µM
3',5'-cyclic-AMP phosphodiesterase 4B (Homo sapiens), sequence (Q07343 whole entry, looked up): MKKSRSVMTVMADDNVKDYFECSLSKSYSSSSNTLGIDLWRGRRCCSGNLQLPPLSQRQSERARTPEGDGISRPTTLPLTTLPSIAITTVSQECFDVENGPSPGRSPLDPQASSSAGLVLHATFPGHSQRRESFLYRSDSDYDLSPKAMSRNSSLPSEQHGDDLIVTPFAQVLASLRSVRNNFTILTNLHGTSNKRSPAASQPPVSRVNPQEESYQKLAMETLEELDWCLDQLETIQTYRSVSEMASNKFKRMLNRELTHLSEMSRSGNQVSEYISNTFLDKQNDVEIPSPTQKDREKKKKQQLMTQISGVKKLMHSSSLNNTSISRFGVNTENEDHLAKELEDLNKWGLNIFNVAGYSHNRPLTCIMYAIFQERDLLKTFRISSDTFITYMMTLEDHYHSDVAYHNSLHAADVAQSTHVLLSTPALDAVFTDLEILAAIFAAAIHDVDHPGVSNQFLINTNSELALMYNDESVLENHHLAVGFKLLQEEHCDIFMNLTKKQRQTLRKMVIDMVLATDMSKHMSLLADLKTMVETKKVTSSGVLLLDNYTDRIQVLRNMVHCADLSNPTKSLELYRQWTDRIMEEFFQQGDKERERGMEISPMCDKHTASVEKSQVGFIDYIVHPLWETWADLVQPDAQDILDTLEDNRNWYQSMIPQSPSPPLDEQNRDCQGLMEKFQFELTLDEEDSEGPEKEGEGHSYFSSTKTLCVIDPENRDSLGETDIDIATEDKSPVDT
Method in brief: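 Live HEK293 cells with a modified cyclic nucleotide-gated (CNG) channel report intracellular cAMP via membrane-potential dye fluorescence (ex 535/em 590 nm). Endogenous PDE-IV was targeted. Compounds were tested at up to 22.9 uM final; RO 20-1724 100 uM served as control.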

[8] = target: Cytochrome P450 2C9 (Homo sapiens) (UniProt P11712); assay: qHTS Assay for Inhibitors and Substrates of Cytochrome P450 2C9 (AID 883); details: recombinant CYP2C9, luciferin-H luminescence, 60 min; series mostly up to 57.1 µM; further: potency means the concentration at half of the fitted maximal effect; nearly all actives have a fitted effect of over 60% in size
Cytochrome P450 2C9 (Homo sapiens), sequence (P11712 whole entry, looked up): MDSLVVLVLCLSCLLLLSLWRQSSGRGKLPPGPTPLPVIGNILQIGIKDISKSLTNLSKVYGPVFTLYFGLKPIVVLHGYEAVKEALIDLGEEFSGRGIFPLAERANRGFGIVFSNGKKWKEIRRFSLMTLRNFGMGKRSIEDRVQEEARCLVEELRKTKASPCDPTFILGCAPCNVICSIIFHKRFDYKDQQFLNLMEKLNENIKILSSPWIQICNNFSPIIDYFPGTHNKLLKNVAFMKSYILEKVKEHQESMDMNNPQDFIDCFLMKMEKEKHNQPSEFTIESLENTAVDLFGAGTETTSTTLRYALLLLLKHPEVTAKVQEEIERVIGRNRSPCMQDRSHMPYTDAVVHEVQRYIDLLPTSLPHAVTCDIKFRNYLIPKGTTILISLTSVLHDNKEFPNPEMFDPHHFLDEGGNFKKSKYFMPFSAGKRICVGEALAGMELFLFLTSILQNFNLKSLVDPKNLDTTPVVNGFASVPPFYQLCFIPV
Method in brief: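 Luminescent read-out of deoxyluciferin hydroxylation, normalized to 57uM sulphaphenazole (AC100). Reaction: 10nM enzyme, 100uM Luciferin-H (equal to KM), 25mM KPO4, 10 min compound preincubation, then 60 min with NADPH regeneration, both at 37C.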

[9] = target: Cytochrome P450 2C19 (Homo sapiens) (UniProt P33261); assay: qHTS Assay for Inhibitors and Substrates of Cytochrome P450 2C19 (AID 899); details: recombinant CYP2C19, luciferin-H EGE luminescence; series mostly up to 57.1 µM; further: potency means the concentration at half of the fitted maximal effect; nearly all actives have a fitted effect of over 60% in size
Cytochrome P450 2C19 (Homo sapiens), sequence (P33261 whole entry, looked up): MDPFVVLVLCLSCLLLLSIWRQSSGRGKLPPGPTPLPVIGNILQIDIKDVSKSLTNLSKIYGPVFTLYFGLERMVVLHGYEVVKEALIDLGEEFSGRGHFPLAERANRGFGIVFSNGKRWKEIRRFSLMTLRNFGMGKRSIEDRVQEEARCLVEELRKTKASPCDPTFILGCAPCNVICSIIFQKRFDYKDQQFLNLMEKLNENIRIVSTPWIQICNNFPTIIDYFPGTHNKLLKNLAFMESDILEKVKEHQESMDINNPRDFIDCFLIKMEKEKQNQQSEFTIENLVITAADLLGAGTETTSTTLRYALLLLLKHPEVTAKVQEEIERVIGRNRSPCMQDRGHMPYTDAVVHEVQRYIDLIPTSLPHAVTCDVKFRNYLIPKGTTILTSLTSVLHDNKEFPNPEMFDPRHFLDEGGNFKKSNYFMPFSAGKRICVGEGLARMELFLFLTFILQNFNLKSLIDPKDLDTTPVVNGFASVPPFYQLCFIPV
Method in brief: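 Luminescence readout of luciferin formed from 10uM Luciferin-H EGE (KM level) by 5 nM CYP2C19 in 50mM KPO4. 60 min NADPH-driven reaction at 37C after 10 min compound preincubation; data scaled to 57uM ketoconazole inhibition.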

[10] = target: Cytochrome P450 3A4 (Homo sapiens) (UniProt P08684); assay: qHTS Assay for Inhibitors and Substrates of Cytochrome P450 3A4 (AID 884); details: recombinant CYP3A4, Luciferin-PPXE luminescence; series mostly up to 57.1 µM; further: nearly all actives have a fitted effect of over 50% in size
Cytochrome P450 3A4 (Homo sapiens), sequence (P08684 whole entry, looked up): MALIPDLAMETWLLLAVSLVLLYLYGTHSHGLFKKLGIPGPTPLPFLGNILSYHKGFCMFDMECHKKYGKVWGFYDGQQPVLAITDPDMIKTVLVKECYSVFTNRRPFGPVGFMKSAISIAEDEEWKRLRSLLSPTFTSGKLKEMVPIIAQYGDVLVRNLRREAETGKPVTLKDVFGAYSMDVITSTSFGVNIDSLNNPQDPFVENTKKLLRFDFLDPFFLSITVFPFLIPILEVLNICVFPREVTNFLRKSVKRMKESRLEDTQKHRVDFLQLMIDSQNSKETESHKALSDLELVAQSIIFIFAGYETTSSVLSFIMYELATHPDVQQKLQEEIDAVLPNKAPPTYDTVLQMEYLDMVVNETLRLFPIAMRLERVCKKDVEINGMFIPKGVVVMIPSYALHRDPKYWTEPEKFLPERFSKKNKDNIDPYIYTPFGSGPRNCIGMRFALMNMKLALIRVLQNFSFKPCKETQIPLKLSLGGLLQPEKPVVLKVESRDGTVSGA
Method in brief: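 20 nM human CYP3A4 with 25 uM Luciferin-PPXE (at KM) in 200 mM KPO4, preincubated 10 min with compound; NADPH regeneration started a 60 min RT reaction. Luciferin detected by luminescence, normalized to 57 uM ketoconazole as full inhibition.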

[11] = target: Cytochrome P450 3A4 (Homo sapiens) (UniProt P08684); assay: qHTS Assay for Activators of Cytochrome P450 3A4 (AID 885); details: recombinant CYP3A4, Luciferin-PPXE luminescence, 60 min; series mostly up to 57.1 µM; further: nearly all actives have a fitted effect of over 65% in size; further: potency means the concentration at half of the fitted maximal effect
Method in brief: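 Quantitative HTS format: compounds preincubated with 20nM human CYP3A4 and Luciferin-PPXE substrate at KM, reaction started by NADPH regeneration, stopped after 60 min, luciferase luminescence read 20 min later.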

[12] = target: Ubiquitin carboxyl-terminal hydrolase 1 (Homo sapiens) (UniProt O94782); assay: Inhibitors of USP1/UAF1: Pilot qHTS (AID 504865); details: purified USP1/UAF1, Ub-rhodamine cleavage fluorescence; series mostly up to 114 µM; further: nearly all actives have a fitted effect of over 35% in size; further: potency means the concentration at half of the fitted maximal effect
Ubiquitin carboxyl-terminal hydrolase 1 (Homo sapiens), sequence (O94782 whole entry, looked up): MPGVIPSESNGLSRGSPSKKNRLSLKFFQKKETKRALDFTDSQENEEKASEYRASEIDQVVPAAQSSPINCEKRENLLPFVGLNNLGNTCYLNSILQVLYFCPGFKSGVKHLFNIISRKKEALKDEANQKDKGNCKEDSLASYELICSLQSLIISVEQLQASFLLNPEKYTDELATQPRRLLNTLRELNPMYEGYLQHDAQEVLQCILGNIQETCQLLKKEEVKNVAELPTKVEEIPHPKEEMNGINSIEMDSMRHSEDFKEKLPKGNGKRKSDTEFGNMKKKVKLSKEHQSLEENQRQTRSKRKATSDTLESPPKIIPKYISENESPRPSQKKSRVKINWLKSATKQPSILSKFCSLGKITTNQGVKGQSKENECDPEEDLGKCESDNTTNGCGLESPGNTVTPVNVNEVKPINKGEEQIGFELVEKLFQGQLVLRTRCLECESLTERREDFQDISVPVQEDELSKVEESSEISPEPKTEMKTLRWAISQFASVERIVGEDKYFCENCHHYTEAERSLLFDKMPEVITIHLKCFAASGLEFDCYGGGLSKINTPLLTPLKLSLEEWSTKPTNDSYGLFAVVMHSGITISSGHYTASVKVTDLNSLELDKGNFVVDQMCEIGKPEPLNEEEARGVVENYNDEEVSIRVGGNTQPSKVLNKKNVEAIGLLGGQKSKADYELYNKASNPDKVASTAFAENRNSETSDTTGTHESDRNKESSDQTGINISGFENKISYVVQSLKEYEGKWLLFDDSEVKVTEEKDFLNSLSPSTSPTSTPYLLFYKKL
Method in brief: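 In 50mM HEPES pH 7.8 containing 0.5mM EDTA, 1mM TCEP, 0.1 mg/ml BSA and 0.01% Tween-20, 1nM USP1/UAF1 is exposed to compound for 15 min, then Ub-Rho (150nM final) is added and fluorescence is read over time.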

SMILES	Potency [1]	Potency [2]	Potency [3]	Potency [4]	Potency [5]	Potency [6]	Potency [7]	Potency [8]	Potency [9]	Potency [10]	Potency [11]	Potency [12]
CC(C)C[C@@H](NC(=O)OCC1c2ccccc2-c2ccccc21)C(=O)O	> 46 µM	> 46 µM	inactive	inactive	inactive							
Cc1c(C(=O)NN2CCOCC2)nn(-c2ccc(Cl)cc2Cl)c1-c1ccc(I)cc1	> 46 µM	> 46 µM	inactive	inactive	inactive	inactive	inactive	6.31 µM (active)	7.94 µM (active)			
N=C(N)S/C=C\C(=O)O	> 46 µM	> 46 µM	inactive	inactive	inactive	inactive						
CCCN(C/C=C\I)[C@@H]1CCc2cccc(O)c2C1	> 46 µM	> 46 µM	inactive	inactive	inactive	inactive				inactive	25.1 µM (active)	
NCCCCNS(=O)(=O)c1ccc2c(Cl)cccc2c1	> 46 µM	> 46 µM	inactive	inactive	inactive	inactive		2 µM (active)	0.0025 µM (active)		inactive	inactive
Cn1ccc2cc(NC(=O)Nc3cccnc3)ccc21	> 46 µM		inactive	inactive	inactive		inactive					
COc1ccccc1N1CCN(CCn2c(=O)[nH]c3c([nH]c4ccccc43)c2=O)CC1	> 46 µM	> 46 µM	inactive	inactive	inactive	inactive	inactive				inactive	
CCCCCCCCCCCCC(=O)N1CCCC[C@H]1CNC(=O)[C@@H](N)CCCCN	> 46 µM	> 46 µM	inactive	inactive	inactive		inactive		7.94 µM (active)			50.1 µM (active)
C[C@@H]1c2ccccc2CN1CC1=NCCN1	> 46 µM	> 46 µM	inactive	inactive	inactive	inactive	inactive				inactive	50.1 µM (active)
COc1ccc(NC(=O)c2ccc(-c3ccc(-c4noc(C)n4)cc3C)cc2)cc1OCCN(C)C	> 46 µM	> 46 µM	inactive	inactive	inactive	inactive					inactive	
